Test results published in PubChem BioAssay (NCATS).
Records with an inconclusive call do not appear. A call without a number means that no potency is given here. Calls of active or inactive are those of the source. The call rests on the fitted dose curve; in most records, active means well fitted inhibition curve with a large enough effect; inconclusive means small, poorly fitted or top-dose-only effect; inactive means no such curve, though single readings can be large or run the other way.

Tested on: Zika virus NS2B-NS3 protease (linked construct)
Assay: Primary screen NINDS Rhodamine qHTS for Zika virus inhibitors (AID 1347160); further: nearly all actives have a fitted effect of over 55% in size
Conditions: purified NS2B-NS3 protease, Rhodamine110 substrate fluorescence; series mostly up to 57.1 µM
Outline: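 Rhodamine110-peptide cleavage (1.5 µM substrate) by 25 nM linked NS2B-NS3 enzyme at pH 8.0 (Tris, Tween 20), after 15 min RT preincubation with compounds; 15-min fluorescence change normalized to controls and Hill-fitted.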
Potency means the concentration at half of the fitted maximal effect.

Compound | Potency | activity change, negative = inhibition
CC(=O)O[C@H]1[C@@H](O)[C@H](O[C@H]2[C@@H]3C=CO[C@@H](O[C@H]4O[C@@H](CO)[C@H](O)[C@@H](O)[C@@H]4O)[C@@H]3[C@@]3(CO)O[C@@H]23)O[C@@H](C)[C@@H]1OC(=O)/C=C/c1ccccc1 | inactive | 
COC(=O)[C@@]1(c2ccc(C)cc2)C[C@H]1CN1CCC(O)(c2ccccc2)CC1 | inactive | 
C=C(C(=O)O)C1CCC2(C)CCCC(C)(O)C2C1 (stereo not given) | inactive | 
CC1CCC2(CO)C(C(=O)O)=CCCC2C1(C)CCc1ccoc1 (stereo not given) | inactive | 
OC[C@H]1O[C@@H](O[C@H]2[C@H](OCCc3ccccc3)O[C@H](CO)[C@@H](O)[C@@H]2O)[C@H](O)[C@@H](O)[C@@H]1O | inactive | 
C[C@@H]1O[C@@H](O[C@H]2[C@@H]3C=CO[C@@H](O[C@@H]4O[C@H](CO)[C@@H](O)[C@H](O)[C@H]4O)[C@@H]3[C@@]3(CO)O[C@@H]23)[C@H](OC(=O)/C=C/c2ccccc2)[C@H](O)[C@H]1O | inactive | 
COc1cc(O)c2c(c1)C1=CC(O)C(O)CC1(C)OC2=O (stereo not given) | inactive | 
Cc1nc(NC(=O)N2CCCC2C(N)=O)sc1-c1csc(C(C)(C)C)n1 (stereo not given) | inactive | 
O=C(/C=C\n1cnc(-c2cc(C(F)(F)F)cc(C(F)(F)F)c2)n1)N1CC(F)(F)C1 | inactive | 
OC[C@H]1O[C@@H](Oc2ccccc2)[C@H](O)[C@@H](O)[C@@H]1O | inactive | 
CC1(C)CCC2(C(=O)OC3OC(CO)C(O)C(O)C3O)CCC3(C)C(=CCC4C5(C)CCC(O)C(C)(C(=O)O)C5CCC43C)C2C1O (stereo not given) | inactive | 
CCC[C@@H]1O[C@@H]2C[C@H]3[C@@H]4CCC5=CC(=O)C=C[C@]5(C)[C@H]4[C@@H](O)C[C@]3(C)[C@]2(C(=O)CO)O1 | inactive | 
CC/C=C/CC1=C(CCCCC(CCC(=O)O)OC(C)=O)CCC1=O (stereo not given) | inactive | 
O=C(O)CCCCCC[C@H]1C(=O)NC(=O)N1CC[C@@H](O)C1CCCCC1 | inactive | 
CCCCOC(=O)NC(=O)C1c2ccccc2Oc2ccccc21 | inactive | 
CC1=CC(=O)[C@]2(O[C@@H]3O[C@@H](C)[C@H](O)[C@@H](O)[C@H]3OC(=O)/C=C/c3ccccc3)C=CO[C@@H](O[C@@H]3O[C@H](CO)[C@@H](O)[C@H](O)[C@H]3O)[C@H]12 | inactive | 
CC(C)c1ccc2c(c1)C(=O)CC1[C@@](C)(C(=O)O)CCC[C@]21C (stereo not given in full) | inactive | 
C[C@@H](O)[C@H](NC(=O)c1ccc(C#Cc2ccc(CN3CCOCC3)cc2)cc1)C(=O)NO | inactive | 
CC1(C)CCCC2(C)C1CC(=O)C13CC(CCC12)C(O)(CO)C3 (stereo not given) | inactive | 
O=C(OCC1=CC(O)C2C=CO[C@@H](O[C@@H]3O[C@H](CO)[C@@H](O)[C@H](O)[C@H]3O)C12)c1ccccc1 (stereo not given in full) | inactive | 

Compound | Potency | activity change, negative = inhibition
COc1cc2occc2c(O[C@@H]2O[C@H](CO)[C@@H](O)[C@H](O)[C@H]2O)c1CCC(=O)O | inactive | 
COc1ccc(/C=C/C(=O)O[C@@H]2[C@@H](O)[C@H](C)O[C@@H](O[C@H]3[C@@H]4C=CO[C@@H](O[C@H]5O[C@@H](CO)[C@H](O)[C@@H](O)[C@@H]5O)[C@@H]4[C@@]4(CO)O[C@@H]34)[C@@H]2OC(C)=O)cc1 | inactive | 
COc1cc2ncnc(Nc3cccc(Cl)c3F)c2cc1OC(=O)N1CCN(C)C[C@H]1C | inactive | 
C[C@@H]1C[C@@H]2O[C@H]2/C=C\C=C\C(=O)Cc2c(Cl)c(O)cc(O)c2C(=O)O1 | inactive | 
O=C(Nc1ccccc1)N1CCN(Cc2ccc3ccccc3n2)CC1 | inactive | 
O=C(c1ccccc1)c1ccc2nc(NC(=O)c3csc(C4CCN(c5ncnc6ccsc56)CC4)n3)[nH]c2c1 | inactive | 
C=C1CCC2C(C)(C(=O)O)CCCC2(C)C1CC/C(=C\CO)CO (stereo not given) | inactive | 
COC(=O)C1=CO[C@@H](O[C@@H]2O[C@H](CO)[C@@H](O)[C@H](O)[C@H]2O)[C@H]2[C@@H]1CC(OC)O[C@@H]2C (stereo not given in full) | inactive | 
CC(C)CC(=O)O[C@@H]1OC=C(CO[C@@H]2O[C@H](CO)[C@@H](O)[C@H](O)[C@H]2O)[C@H]2[C@@H]3O[C@H]3[C@@](O)(CO)[C@@H]12 | inactive | 
CO[C@H]1/C=C/C=C/C=C/C[C@H](OC(=O)[C@@H](C)NC(=O)C2CCCCC2)[C@H](C)[C@@H](O)/C(C)=C/CCc2cc(O)cc(c2)NC(=O)C1 | inactive | 
C=C(C(=O)O)C1CCC2(C)CCC(O)C(=C)C2C1 (stereo not given) | 8.91 µM (active) | 
CC(C)C[C@H](CC(=O)NO)C(=O)N[C@H](C(=O)N[C@@H](C)C(=O)NCCN)C(C)(C)C |  | -11.4% [at 10.7 µM] (inactive)
CC(C)c1c2cc(-c3ccnc(NC4CCC(NC5CCOCC5)CC4)n3)ccc2nn1C (stereo not given) | inactive | 
CC1=C(C(=O)O)/C(=C\CO[C@@H]2O[C@H](CO)[C@@H](O)[C@H](O)[C@H]2O)C(OC(=O)/C=C/c2ccc(O)cc2)C1 (stereo not given in full) | inactive | 
CCc1cccc(CC)c1NC(=O)c1nn(C)c2c1CCc1cnc(Nc3ccc(C(=O)NC4CCN(C)CC4)cc3OC(F)(F)F)nc1-2 | inactive | 
O=C(CCc1nnc2n(Cc3ccc(Cl)cc3)c(=O)c3ccccc3n12)NCCC1=CCCCC1 | inactive | 
COc1ccc(/C=C/C(=O)O[C@@H]2[C@@H](O)[C@@H](O)[C@H](O[C@@H]3C=C(CO)[C@H]4[C@H](O[C@@H]5O[C@H](CO)[C@@H](O)[C@H](O)[C@H]5O)OC=C[C@H]43)O[C@H]2C)cc1O | inactive | 
C/C(=C/CO)CC[C@@H]1[C@@](C)(O)CCC2C(C)(C)CCC[C@]21C (stereo not given in full) | inactive | 
CC1CC2OC3(OC2C(C)(C)O)C1C1(C)CCC24CC25CCC(O[C@@H]2OC[C@@H](O)[C@H](O)[C@H]2O)C(C)(C)C5CC=C4C1(C)C3O (stereo not given in full) | inactive | 
O=C(Nc1ccn[nH]1)c1c(F)cccc1F | inactive | 
